Screening data: PubChem BioAssay, National Center for Advancing Translational Sciences (NCATS)
Shown are actives, neighbours in structure and some others; about 2.7% of the full set was active somewhere.
Nrf2 ARE act = activates Nrf2 signaling; AREc32 ARE-luciferase reporter (MCF7-derived line), luminescence, 24 h; Potency, µM (doses to about 46.1 µM), without a hit: top-dose activation, hits mostly activators; 410,000 compounds, 0.31% hits; AID 624171; note: potency is the fitted concentration of half-maximal effect; % of control where 0% means no effect; nearly all actives have a fitted effect of over 65% in size
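ARE activation measured as luciferase luminescence (Steady-Glo, 30 min RT) in AREc32_Fluc cells after 24 hr compound exposure at 37 deg C, 5% CO2; cells seeded overnight at 1000/well in OPTI-MEM, 5% FBS.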
A549 viability = counter-screen for Nrf2 inhibitors: cytotoxicity in A549 cells. A549 ARE-Fluc cells, CellTiter-Fluor viability, 18-24 h. Potency, µM (series often up to 46 µM), without a hit: at the highest dose activity change, negative = cytotoxicity, hits mostly inhibitors. 390,000 compounds, 0.16% hits. AID 504648; note: potency is the fitted concentration of half-maximal effect; % is set by controls: 0 for no effect and ±100 for the full control effect
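A549 ARE-Fluc cells in 5% FBS OPTI-MEM, 5000 cells/well, rested 2 h then exposed to compounds in concentration-response for 18-24 h at 37 °C. Viability by CellTiter-Fluor fluorescence (Ex 405/Em 525) after 30 min; luciferase luminescence (BugLite, 15 min, RT) read afterwards.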
ERG-DNA inh = inhibitors of human ERG Ets domain-DNA interaction | P11308 | 370,000 compounds, 0.028% hits | fluorescence polarization, His-ERG Ets domain / labelled DNA | Potency, µM (top dose mostly 76.9 µM), for the others: at the top dose FP activity, negative = inhibition, most hits filed as inhibitors; active = well fitted inhibition curve with a large enough effect in the polarisation, with a control signal flat; inconclusive = small, poorly fitted or top-dose-only effect, or effect the other way, or a change in a side signal; inactive = no such curve, though single readings can be large or run the other way; the % refers to the polarisation;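 note: polarization taken with two DNA probes labelled with fluorescein and Texas red; potency is the fitted concentration of half-maximal effect; % of control where 0% means no effect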
Target sequence (P11308 whole entry, looked up, the tested form may be a part): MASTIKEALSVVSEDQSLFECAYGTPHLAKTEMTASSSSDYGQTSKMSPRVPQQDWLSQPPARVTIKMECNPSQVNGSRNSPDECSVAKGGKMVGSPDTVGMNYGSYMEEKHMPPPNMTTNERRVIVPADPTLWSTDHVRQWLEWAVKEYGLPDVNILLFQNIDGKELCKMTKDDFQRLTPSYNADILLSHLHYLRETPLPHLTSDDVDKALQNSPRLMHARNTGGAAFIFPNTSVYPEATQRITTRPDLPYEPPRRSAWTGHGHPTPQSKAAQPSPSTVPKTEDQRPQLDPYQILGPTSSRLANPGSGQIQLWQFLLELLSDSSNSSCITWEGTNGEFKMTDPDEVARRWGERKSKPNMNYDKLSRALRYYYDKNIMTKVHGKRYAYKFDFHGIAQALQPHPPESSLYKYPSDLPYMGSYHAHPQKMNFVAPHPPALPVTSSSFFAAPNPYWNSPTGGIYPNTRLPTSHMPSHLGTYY
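His-tagged ERG Ets domain (1 uM in the protein solution; 300mM KCl, 50mM Tris-HCl, 1mM EDTA, 1mM DTT, pH 7.5) received compound, then a probe mix of 5 nM fluorescein-DNA and 100nM Texas-615-DNA. Fluorescence polarization was read for both dyes.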
LDHA inh = LDHA (human) enzyme inhibition; P00338; purified LDHA, NADH/diaphorase-resazurin fluorescence; hits give low values; activity change, % (values are at about 110 or 230 µM); 480,000 compounds, 0.15% hits; AID 1347041; in the data active = activity change below about -30%; inconclusive = mostly about -25% to -30%;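 note: plate controls were DMSO wells for no effect and wells without enzyme for full effect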
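Human LDH5 (2 nM) was incubated with 0.06 mM NADH and 0.2 mM pyruvate for 5 min at room temperature in Tris pH 7.4. Remaining NADH was coupled through diaphorase/resazurin, and resorufin fluorescence was read at 0 and 20 min.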
12-LOX inh = inhibitors of human 12S-lipoxygenase ALOX12; P18054; purified 12hLO, xylenol orange hydroperoxide absorbance; Potency, µM (top dose mostly 108 µM), inactives show top-dose activity change, negative = inhibition, hits mostly inhibitors; 580,000 compounds, 1.1% hits; note: potency is the fitted concentration of half-maximal effect; % is set by controls: 0 for no effect and ±100 for the full control effect
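Hydroperoxide product was detected by ferrous iron/xylenol orange as the 573 to 405 nm absorbance ratio. Arachidonic acid at 40 uM (final) was turned over for 30 min at room temperature by 150 nM human 12hLO, pH 7.0 Hepes buffer, after 15 min compound preincubation.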
Nrf2 inh = inhibitors of Nrf2 signaling | A549 ARE-Fluc reporter, luciferase luminescence, 18-24 h | Potency, µM (titrated, usually from 46 µM), for inactives: at the top dose activity change, negative = inhibition, hits mostly inhibitors | 360,000 compounds, 2.1% hits; note: potency is the fitted concentration of half-maximal effect; % is set by controls: 0 for no effect and ±100 for the full control effect; nearly all actives have a fitted effect of over 60% in size
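Reporter: ARE-Fluc in A549. Exposure: 18-24 h, 37 °C, 5% CO2, 5% FBS OPTI-MEM. Readouts: fluorescent cytotoxicity (CellTiter-Fluor), then luminescent Nrf2 signal after BugLite.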
The depositor's hits bear a star; ? = inconclusive; · = not tested or not shown; ! = not confirmed by another sample; [ ] = remark or other dose. Unless noted, calls come from the whole dose curve; as a rule, active = well fitted curve in the direction sought with a large enough effect; inconclusive = small, poorly fitted or top-dose-only effect, or another doubt; inactive = no such curve, though single readings can be large; an effect the other way counts as inactive or inconclusive.

SMILES	Nrf2 ARE act	A549 viability	ERG-DNA inh	LDHA inh	12-LOX inh	Nrf2 inh
CCc1ccc(C(=O)c2cn(Cc3ccc(F)cc3)c3cc(OC)c(OC)cc3c2=O)cc1	-3%	21µM*	-2%	0	8%	-7%
S=C(NCC1CCCO1)N1CCN(c2nc(-c3ccc(Cl)cc3)cs2)CC1 (stereo not drawn)	5%	?	-17%	-5	339%	16µM*
CC(=O)N1CCc2c(sc(NC(=O)C3COc4ccccc4O3)c2C(N)=O)C1 (stereo not drawn)	4%	0%	3%	1	-29%	-13%
CCCCc1cc(=O)oc2cc(OCC(=O)NCc3ccncc3)c(Cl)cc12	·	·	·	0	26%	·
CCOC(=O)c1ccc(N2C(=O)c3n[nH]c(C)c3C2c2ccc(C(=O)OC)cc2)cc1 (stereo not drawn)	·	·	·	4	23%	·
CSc1nnc(-c2ccco2)c(-c2ccco2)n1	7.9µM*	-10%	11%	7	22µM*	-2%
N#Cc1nc(-c2ccc(S(=O)(=O)N3CCCCCC3)cc2)oc1NC1CCCCC1	·	·	·	-3	?	·
CCOc1ccc2c(c1)C(C)=CC(C)(C)N2C(=O)Nc1ccccc1F	0%	-15%	-15%	30	?	7%
COc1cccc(N=Nc2ccc(O)c3ncccc23)c1	11µM*	?	2%	11	?	?
COc1ccc2nc(C)cc(SCC(NC(=O)CN(C)C)C(=O)O)c2c1 (stereo not drawn)	·	·	·	1	?	·
COc1ccc(C)cc1-n1nnnc1SCc1csc(C)n1	0%	-3%	-7%	-5	35%	-15%
Cc1ccc(O)c(NC2=C(Cl)C(=O)N(Cc3ccccc3)C2=O)c1	16%	-6%	2%	8	5.6µM*	-10%
COc1ccc(/C=C/c2c([N+](=O)[O-])c(=O)n(C)c(=O)n2C)c(OC)c1	3%	4%	-1%	-5	23%	-15%
O=[N+]([O-])c1nn(-c2ccccc2)n(O)c1=NC1CCN(Cc2ccccc2)CC1	-1%	18µM*	-3%	3	-6%	12%
COc1ccc(C(=O)Nc2ccc3c(c2)CN(Cc2cccc(OC)c2OC)C(=O)CO3)cc1OC	·	·	·	·	-3%	·
COc1cc(C(=S)N2CCN(c3cccc(Cl)c3)CC2)ccc1O	-1%	4%	1%	-1	45µM*	0%
CCOC(=O)CCC(=O)Nc1ncnc2c1C(c1ccccc1)c1c(ccc3ccccc13)O2 (stereo not drawn)	0%	?	·	-8	-1%	6.5µM*!
O=C(Nc1cccc(S(=O)(=O)N2CCCCC2)c1)c1ccc(Cl)nc1	0%	-7%	12%	-4	178%	21µM*
O=[N+]([O-])c1ccc(-c2nc(C(Cl)Cl)c3ccccc3n2)cc1	3%	?	6%	-2	?	15µM*
CC1CCN(S(=O)(=O)c2ccc(-c3nc(C#N)c(NCCN4CCOCC4)o3)cc2)CC1	·	·	·	4	8%	·
Cn1c(=O)c2[nH]c(Cc3cccc(O)c3)nc2n(C)c1=O	5%	1%	21%	3	-3%	-21%
N#Cc1ccc(NCCc2coc(-c3ccccc3)n2)nc1	·	·	·	0	-6%	·
Cc1oc(-c2ccccc2)nc1Cn1cccc1C1=NC(c2ccccc2)CO1 (stereo not drawn)	0%	-9%	-1%	3	0%	21µM*
CCOC(=O)c1sc2nc3c(SCC(=O)O)cc(C(=O)c4cc(F)ccc4O)cn3c(=O)c2c1C	5%	-16%	7%	-11	?	-4%
COC12CC(=O)C(C(C)=O)=C(O)C1(C)c1c(O)c(C)c(O)c(C(C)=O)c1O2 (stereo not drawn)	·	·	·	·	40µM*	·
Cc1cccc(NC(=S)NN=C2CCCC2)c1	·	·	·	1	14µM*	·
Cc1ccc2[nH]c3c(NCc4ccco4)ncnc3c2c1	25%	1%	2%	2	-16%	?
CCN1CCN(CC(=O)Nc2ccc(OC(F)(F)F)cc2)CC1	0%	2%	-8%	-18	0.5µM*	-3%
O=C(/C=C/c1ccc(-c2ccccc2[N+](=O)[O-])o1)c1ccco1	10µM*	13%	5%	4	?	18%
